Results published in PubChem BioAssay AID1159580 (chemical genetic matrix, 2015).
Out of some 5,500 compounds screened, about 2,000 (36%) were called active. About 18% were inconclusive and are not listed. The list shows a part of the results. Unmarked numbers belong to inactive results. Cut-off read from the data, not from the text of the source: active = normalized growth mostly below about 0.91 (no sharp cut-off); inconclusive = no clear call, values can overlap the other calls; inactive = mostly above about 0.92.

Experiment: chemical genetic growth profiling, strain panel (AID 1159580);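 note: tested at 20 µM; growth read once vehicle control cultures reached saturation at 30 °C; 1 = growth at the plate median or of vehicle wells; lower values mean less growth of the strain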
Conditions: S. cerevisiae deletion strains, growth OD

Q: What does the source list for `O=C(Oc1cccc2[nH]ccc12)c1ccc(C(F)(F)F)cc1`?
A: normalized growth (locus YAR019C, strain CDC15, hits give low values): 0.968; normalized growth (locus YBL105C, strain PKC1, hits give low values): 0.97; normalized growth (locus YBR135W, strain CKS1, hits give low values): 0.974; normalized growth (locus YBR136W, strain MEC1, hits give low values): 0.968; normalized growth (locus YBR160W, strain CDC28, hits give low values): 0.974; normalized growth (locus YDL017W, strain CDC7, hits give low values): 0.965; normalized growth (locus YDL028C, strain MPS1, hits give low values): 0.974; normalized growth (locus YDL101C, strain DUN1, hits give low values): 0.984; normalized growth (locus YDL108W, strain KIN28, hits give low values): 0.971; normalized growth (locus YDL132W, strain cdc53, hits give low values): 0.973; normalized growth (locus YDL214C, strain PRR2, hits give low values): 0.82; normalized growth (locus YDR052C, strain DBF4, hits give low values): 0.972; normalized growth (locus YDR054C, strain cdc34, hits give low values): 0.961; normalized growth (locus YDR226W, strain ADK1, hits give low values): 0.956; normalized growth (locus YDR477W, strain SNF1, hits give low values): 0.814; normalized growth (locus YER123W, strain YCK3, hits give low values): 0.702; normalized growth (locus YER133W, strain GLC7, hits give low values): 0.775; normalized growth (locus YFL009W, strain cdc4, hits give low values): 0.966; normalized growth (locus YFL029C, strain CAK1, hits give low values): 0.968; normalized growth (locus YFR003C, strain YPI1, hits give low values): 0.966; normalized growth (locus YFR019W, strain FAB1, hits give low values): 0.855; normalized growth (locus YFR028C, strain CDC14, hits give low values): 0.955; normalized growth (locus YGR040W, strain KSS1, hits give low values): 0.805; normalized growth (locus YGR052W, strain FMP48, hits give low values): 0.763; normalized growth (locus YGR092W, strain DBF2, hits give low values): 0.634; normalized growth (locus YHR030C, strain SLT2, hits give low values): 0.454 (active); normalized growth (locus YHR079C, strain IRE1, hits give low values): 0.607; normalized growth (locus YHR082C, strain KSP1, hits give low values): 0.857; normalized growth (locus YHR205W, strain SCH9, hits give low values): 0.862; normalized growth (locus YIL147C, strain SLN1, hits give low values): 0.962; normalized growth (locus YJL095W, strain BCK1, hits give low values): 0.645; normalized growth (locus YJL128C, strain PBS2, hits give low values): 0.933; normalized growth (locus YJL157C, strain FAR1, hits give low values): 0.807; normalized growth (locus YJR016C, strain ILV3, hits give low values): 0.966; normalized growth (locus YJR066W, strain TOR1 (second series), hits give low values): 0.699; normalized growth (locus YJR066W, strain TOR1, hits give low values): 0.679; normalized growth (locus YKL048C, strain ELM1, hits give low values): 0.786 (active); normalized growth (locus YKL067W, strain YNK1, hits give low values): 0.827; normalized growth (locus YKL101W, strain HSL1, hits give low values): 0.788; normalized growth (locus YKL193C, strain SDS22, hits give low values): 0.964; normalized growth (locus YKL203C, strain TOR2, hits give low values): 0.831; normalized growth (locus YLR113W, strain HOG1, hits give low values): 0.754 (active); normalized growth (locus YLR133W, strain CKI1, hits give low values): 0.822; normalized growth (locus YLR403W, strain SFP1, hits give low values): 0.831; normalized growth (locus YML070W, strain DAK1, hits give low values): 0.791; normalized growth (locus YMR001C, strain CDC5, hits give low values): 0.964; normalized growth (locus YMR205C, strain PFK2 (second series), hits give low values): 0.862; normalized growth (locus YMR277W, strain FCP1, hits give low values): 0.96; normalized growth (locus YNL006W, strain LST8, hits give low values): 0.969; normalized growth (locus YNL020C, strain ARK1, hits give low values): 0.763; normalized growth (locus YNL161W, strain CBK1, hits give low values): 0.987; normalized growth (locus YNL183C, strain NPR1, hits give low values): 0.769; normalized growth (locus YNL207W, strain RIO2, hits give low values): 0.97; normalized growth (locus YNL222W, strain SSU72, hits give low values): 0.976; normalized growth (locus YNL307C, strain MCK1 (second series), hits give low values): 0.859; normalized growth (locus YOL078W, strain AVO1, hits give low values): 0.978; normalized growth (locus YOL136C, strain PFK27, hits give low values): 0.815; normalized growth (locus YOR061W, strain CKA2, hits give low values): 0.603 (active); normalized growth (locus YOR119C, strain RIO1, hits give low values): 0.887; normalized growth (locus YOR231W, strain MKK1, hits give low values): 0.755; normalized growth (locus YOR329C, strain SCD5, hits give low values): 0.97; normalized growth (locus YPL031C, strain PHO85, hits give low values): 0.809; normalized growth (locus YPL153C, strain RAD53, hits give low values): 0.757; normalized growth (locus YPL204W, strain HRR25, hits give low values): 0.778; normalized growth (locus YPL209C, strain IPL1, hits give low values): 0.965; normalized growth (locus YPL256C, strain CLN2, hits give low values): 0.75 (active); normalized growth (locus YPR025C, strain CCL1, hits give low values): 0.975; normalized growth (locus YPR106W, strain ISR1, hits give low values): 0.972; normalized growth (locus YPR111W, strain DBF20, hits give low values): 0.937; normalized growth (strain NNK1, hits give low values): 0.961; normalized growth (strain TSCII, hits give low values): 0.967
